# Most compounds without a hit are left out; they make up all but 19% or so of the library.
# TGFb inhibitor = blocks TGF-b signaling; HepG2 CAGA-GFP TGF-b/SMAD3 reporter, GFP fluorescence, 18 h; TGF-beta stimulated, 500 pg/mL final; Potency, µM (titrated, usually from 46.1 µM), without a hit: at the top dose activity, negative = inhibition, most hits filed as inhibitors; hit rate 1.2% among 410,000; also: potency is read from the fitted curve at half-maximal effect; % is scaled to controls: 0 for no effect and ±100 for the full control effect; nearly all actives have a fitted effect of over 65% in size
#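 Cell-based qHTS in HEPG2 carrying a CAGA-GFP Smad reporter; compounds added before 500 pg/mL final TGF-beta, 18 h incubation at 37 degrees C, GFP fluorescence quantified per cell by imaging cytometry.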
# DT40 TDP1 CPT = growth inhibition of DT40 Tdp1-/-;hTDP1 cells with camptothecin (screen for TDP1 inhibitors); chicken DT40 Tdp1-/-;hTDP1 cells + 20 nM CPT, ATP luminescence, 48 h; Potency, µM (top dose mostly 46.2 µM), inactives show at the top dose activity change, negative = growth inhibition, usual class: inhibitors; hit rate 12% among 420,000; AID 686979; also: potency is read from the fitted curve at half-maximal effect; % is scaled to controls: 0 for no effect and ±100 for the full control effect; nearly all actives have a fitted effect of over 55% in size
#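 Chicken DT40 Tdp1-/- cells stably complemented with human TDP1 were seeded at 400 cells/well in medium containing 20 nM camptothecin, exposed to pin-transferred compounds, and grown at 37 °C for at least 48 hr. Viability was read as ATP luminescence.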
# HepG2 viability = HepG2 cytotoxicity, counter-screen for TGF-b inhibitors; HepG2 CAGA-GFP viability, ATP luminescence, 18 h; Potency, µM (series often up to 46.1 µM), for the others: at the highest dose activity change, negative = cytotoxicity, most hits filed as cytotoxic; hit rate 0.76% among 410,000; AID 588856; also: potency is read from the fitted curve at half-maximal effect
#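 HepG2 CAGA-GFP cells (1000/well, DMEM with 1% FBS) received compound, then TGF-beta at 500 pg/mL final, and were incubated 18 hours at 37 degrees C. Viability was read by CellTiter-Glo luminescence. Media-only wells were set as complete cell-killing and DMSO as no toxicity.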
# ASM inhibitor = blocks human secretory acid sphingomyelinase; hit rate 0.006% among 340,000; Potency, µM (titrated, usually from 57.5 µM), for inactives: at the highest dose activity change, negative = inhibition, usual class: inhibitors; placental ASM, HMU-PC fluorogenic substrate, 60 min; P17405; also: potency is read from the fitted curve at half-maximal effect
# Target sequence (P17405 47-631 limits assumed): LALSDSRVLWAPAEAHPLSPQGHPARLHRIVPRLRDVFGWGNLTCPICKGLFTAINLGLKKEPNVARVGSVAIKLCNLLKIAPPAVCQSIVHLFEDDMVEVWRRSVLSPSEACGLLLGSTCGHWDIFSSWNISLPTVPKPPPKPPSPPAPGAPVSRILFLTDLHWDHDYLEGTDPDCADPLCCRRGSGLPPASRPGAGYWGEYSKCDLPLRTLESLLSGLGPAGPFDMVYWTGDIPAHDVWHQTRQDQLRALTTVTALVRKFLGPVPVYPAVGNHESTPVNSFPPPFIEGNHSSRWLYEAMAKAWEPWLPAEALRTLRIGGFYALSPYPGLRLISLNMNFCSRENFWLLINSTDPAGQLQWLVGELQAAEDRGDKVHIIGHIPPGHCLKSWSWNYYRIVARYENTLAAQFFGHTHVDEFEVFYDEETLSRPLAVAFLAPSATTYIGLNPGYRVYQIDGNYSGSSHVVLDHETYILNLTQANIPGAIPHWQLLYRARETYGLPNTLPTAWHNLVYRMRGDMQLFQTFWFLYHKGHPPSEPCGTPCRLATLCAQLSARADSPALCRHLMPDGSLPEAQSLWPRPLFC
#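 qHTS format. ASM enzyme prepared from human placenta hydrolyses the fluorogenic substrate HMU-PC0 (9 uM final) over 60 min at 37 °C after a 10 min compound preincubation.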
# IL1B secr inh = inflammasome signaling inhibition, IL-1 beta readout; THP-1 LPS/ATP IL-1B secretion, AlphaLISA, 16 h; hits give low values; activity change, % at 57.5 µM; hit rate 4.7% among 360,000; in the data active = activity change below about -50%; inconclusive = mostly about -30% to -49%; also: % is scaled to controls: 0 for no effect and ±100 for the full control effect
#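 Secreted IL-1B measured by AlphaLISA bead assay after 16 h compound exposure of THP-1 cells; compounds (final up to 57.5 uM) added 1 h before LPS (250 ng/mL) and ATP (1.25 mM) stimulation; lower signal means less secretion.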
# TDP1 cell noCPT = qHTS for Inhibitors of human tyrosyl-DNA phosphodiesterase 1 (TDP1): qHTS in cells in absence of CPT; Potency, µM (highest dose often 46.2 µM), inactives show at the highest dose activity change, negative = growth inhibition, hits mostly inhibitors; hit rate 15% among 420,000; DT40 Tdp1-/- hTDP1 cells, no CPT, ATP luminescence, 48 h; AID 686978, 2013; also: potency is read from the fitted curve at half-maximal effect; % is scaled to controls: 0 for no effect and ±100 for the full control effect; nearly all actives have a fitted effect of over 55% in size
#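 Seeded 400 DT40-hTDP1 cells/well (vehicle DMSO, no 20 nM CPT); pinned compounds; ≥48 hr at 37 °C; CellTiter-Glo luminescence as viability measure.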
# Numbers without * were called inactive; i = inactive; u = inconclusive; x = no result given; [ ] = another dose, or the depositor's remark. Unless noted, calls follow the shape of the dose curve; as a rule, active = well fitted curve in the direction sought with a large enough effect; inconclusive = small, poorly fitted or top-dose-only effect, or another doubt; inactive = no such curve, though single readings can be large; an effect the other way counts as inactive or inconclusive.
SMILES,TGFb inhibitor,DT40 TDP1 CPT,HepG2 viability,ASM inhibitor,IL1B secr inh,TDP1 cell noCPT
CN1C(C(=O)NCCc2cccs2)CC2Cn3c(nc4ccccc43)C21 (configuration not stated),-1.8%,4.1%,-1.5%,5.4%,5.9,21.3%
CCOC(=O)C1CCN(c2cc3c(cc2NC(=O)c2ccc(Cl)cc2)n(C)c(=O)n3C)CC1,-1.4%,8.2µM*,-0.6%,x,x,2.59µM*
Cc1ccccc1CNC(=O)CN(c1cccc(C)c1C)S(C)(=O)=O,-14.1%,-27.0%,-0.8%,x,x,u
CCCCCCCN1C2=NCCCN2c2ccccc21,u,2.59µM*,-38.4%,0.3%,-71.8*,2.31µM*
CC1=C(C(=O)Nc2ccc(F)cc2)C(c2ccc(N(C)C)cc2)NC(=O)N1 (configuration not stated),-12.0%,2.5%,2.6%,x,x,-12.6%
O=C(CCC(=O)c1cccs1)NNC(=O)c1cccc(Cl)c1,-1.8%,u,-1.7%,10.8%,22.3,23.1µM*
Cc1ccc2nc(C)cc(Nc3ccc([N+](=O)[O-])cc3)c2c1,-7.1%,1.03µM*,-17.7%,-3.2%,14.8,0.92µM*
COc1cc2cc(/C=C/C(=O)c3ccco3)c(Cl)nc2cc1OC,u,4.11µM*,12.6µM*,41.5%,35.0,4.61µM*
COc1ccc(-c2noc(N3CCCC(C(=O)Nc4ccc(F)cc4F)C3)n2)cc1 (configuration not stated),0.7%,u,-15.4%,-22.1%,-12.5,u
CCOC(=O)c1cnc2ccc(Cl)cc2c1Nc1ccc(N2CCOCC2)cc1,6.0%,14.6µM*,-2.5%,x,x,14.6µM*
CC1CC(=O)N(CC(=O)Nc2ccc(F)cc2F)c2ccccc2S1(=O)=O (configuration not stated),9.0%,-19.1%,0.8%,-1.2%,20.0,20.4%
C=CCNCCCOc1ccc(Cl)cc1Br,-0.5%,u,0.2%,2.4%,u,u
CCOC(=O)[C@H]1[C@H]2COc3ccccc3[C@@H]2N2C(=O)c3ccc(C)cc3NC(=O)[C@@]12C,1.7%,u,-11.4%,0.6%,-15.1,u
CCc1ccc(/C=C/C(=O)c2ccc(N3CCOCC3)cc2)cc1,-9.3%,u,-25.8%,-27.1%,-89.0*,u
CN(C)C1=NC[C@H](Cc2ccccc2)N1CC1CCC(C(C)(C)C)CC1 (some centres not stated),0.3%,20.6µM*,-32.3%,1.6%,-25.7,13µM*
Cc1ccc2c(c1)c1c3n2CCN(C(=O)CN2CCN(C)CC2)C3CCC1 (configuration not stated),u,u,-93.4%,-5.4%,-21.6,16.4µM*
CCCCN1C2=NCCCN2c2ccccc21,-14.8%,u,-1.6%,6.6%,14.2,u
O=C(Nc1ccc(F)c(Cl)c1)c1cc(C2CCCCN2C(=O)C2CC2)on1 (configuration not stated),-2.3%,25.9µM*,-23.6%,x,3.9,14.6µM*
Cc1nnc(C)n1/N=C/c1cc2ccccc2nc1Cl,15.5%,2.59µM*,3.8%,16.3%,91.8,2.91µM*
COc1ccccc1CNC(=O)c1cc(-c2ccccc2C)nn1CC1CC(c2cccnc2)=NO1 (configuration not stated),-40.5%,u,-20.5%,-6.7%,-25.7,u
COc1ccc(C(=O)N/C(=C\c2cn(C)c3ccccc23)C(=O)N2CCN(C)CC2)cc1,1.7%,3.2%,-4.0%,3.1%,-15.9,25.6%
Cc1ccc(/C=C/c2nc3ccccc3[nH]2)o1,u,23.1µM*,-47.2%,252.3%,-73.2*,16.4µM*
CCC[C@@H](CN1CCC[C@H]1CN1C(N)=NC[C@H]1CC(C)C)N1C[C@@H](Cc2ccccc2)N(CCCC2CCCC2)C1=N,-1.7%,10.3µM*,-13.4%,-3.4%,-65.5*,11.6µM*
O=S(=O)(NCC(c1ccco1)N1CCN(c2ccccc2)CC1)c1ccccc1 (configuration not stated),0.0%,u,-26.4%,x,x,u
O=C(O)/C=C/c1ccc2c(c1)S(=O)(=O)N(C1CCCC1)[C@H]2CC(=O)O,27.8%,-16.9%,28.3%,x,x,-3.3%
SMILES,TGFb inhibitor,DT40 TDP1 CPT,HepG2 viability,ASM inhibitor,IL1B secr inh,TDP1 cell noCPT
COc1ccc(-c2cc(C(F)(F)F)n3nc(C(=O)N4CCCCC4)cc3n2)cc1,-1.0%,16.4µM*,4.8%,382.6%,-53.1*,23.1µM*
O=C(NCc1ccccc1)N1CCC(Cc2ccccc2)CC1,14.4%,u,5.2%,-1.7%,-9.6,u
Cc1ccc(F)c(S(=O)(=O)NC(=O)C2(C)CCN2C(=O)COc2ccc(Cl)cc2)c1 (configuration not stated),17.8%,0.1%,4.1%,x,11.8,-10.3%
C/C(=N\Nc1nc(C)cc(-c2ccccc2)n1)c1ccc(F)cc1,u,u,-29.2%,-6.7%,-14.7,7.31µM*
CN(C)/C(=N\S(=O)(=O)c1ccccc1)c1ccc(Cl)cc1,1.9%,-6.8%,6.2%,6.7%,u,-1.4%
CCn1c(SCc2ccc(OC)c(F)c2)nc2ccccc2c1=O,-14.8%,u,-2.3%,-2.9%,-15.2,-69.7%
COc1cc2nc(NC(=O)c3ccco3)sc(=O)c2cc1OC,17.5%,u,-8.6%,-3.5%,10.8,u
COc1cc2c(=O)n(CCC(=O)NCC3CCCO3)c(=O)n(CC(=O)Nc3c(C)cccc3C)c2cc1OC (configuration not stated),-10.9%,-2.6%,-10.0%,x,x,3.1%
CCOc1ccc(-c2cc(C(=O)NCCCOC)c3c(-c4ccc(CC)cc4)[nH]nc3n2)cc1,-8.9%,u,1.0%,x,x,u
O=C(CCc1ccccc1)NC(NC(=S)Nc1ccc(Br)cc1)C(Cl)(Cl)Cl (configuration not stated),u,23.1µM*,-47.1%,0.5%,-2.5,23.1µM*
CCN(CC)c1ccc(NC(=O)c2ccc3c(c2)OCO3)cc1,-3.2%,u,3.3%,1.7%,u,u
CC1CN(C(=O)c2cccc(S(=O)(=O)N3CCOCC3)c2)CC(C)O1 (configuration not stated),-3.7%,-3.6%,-9.4%,0.3%,17.0,1.0%
Cc1ccc(CS(=O)(=O)c2ccccc2-c2nnc(-c3ccc(Cl)cc3)o2)cc1,14.0%,u,-24.6%,-3.1%,21.4,18.4µM*
CCOC(=O)c1c(NC(=O)C2c3ccccc3Oc3ccccc32)sc(C(N)=O)c1C,1.7%,u,-14.6%,-19.8%,28.5,u

# Bioassay records: PubChem, National Center for Advancing Translational Sciences (NCATS)
